# Screen size: about 310,000 compounds; about 14,000 (4.5%) showed an effect of 50% or more. Effects have a minus sign here. This is one part of a sample in which strong results are shown more often than they occur.
# Molecular target: human ether-à-go-go-related gene (hERG) potassium channel (human, UniProt Q12809)
# Test: primary screen, population patch clamp on CHO cells stably expressing hERG; higher = less effect of the substance
# 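Also: peak tail current of the secondary pulse compared with the same well before compound.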
# human ether-à-go-go-related gene (hERG) potassium channel, sequence (Q12809 whole entry, looked up): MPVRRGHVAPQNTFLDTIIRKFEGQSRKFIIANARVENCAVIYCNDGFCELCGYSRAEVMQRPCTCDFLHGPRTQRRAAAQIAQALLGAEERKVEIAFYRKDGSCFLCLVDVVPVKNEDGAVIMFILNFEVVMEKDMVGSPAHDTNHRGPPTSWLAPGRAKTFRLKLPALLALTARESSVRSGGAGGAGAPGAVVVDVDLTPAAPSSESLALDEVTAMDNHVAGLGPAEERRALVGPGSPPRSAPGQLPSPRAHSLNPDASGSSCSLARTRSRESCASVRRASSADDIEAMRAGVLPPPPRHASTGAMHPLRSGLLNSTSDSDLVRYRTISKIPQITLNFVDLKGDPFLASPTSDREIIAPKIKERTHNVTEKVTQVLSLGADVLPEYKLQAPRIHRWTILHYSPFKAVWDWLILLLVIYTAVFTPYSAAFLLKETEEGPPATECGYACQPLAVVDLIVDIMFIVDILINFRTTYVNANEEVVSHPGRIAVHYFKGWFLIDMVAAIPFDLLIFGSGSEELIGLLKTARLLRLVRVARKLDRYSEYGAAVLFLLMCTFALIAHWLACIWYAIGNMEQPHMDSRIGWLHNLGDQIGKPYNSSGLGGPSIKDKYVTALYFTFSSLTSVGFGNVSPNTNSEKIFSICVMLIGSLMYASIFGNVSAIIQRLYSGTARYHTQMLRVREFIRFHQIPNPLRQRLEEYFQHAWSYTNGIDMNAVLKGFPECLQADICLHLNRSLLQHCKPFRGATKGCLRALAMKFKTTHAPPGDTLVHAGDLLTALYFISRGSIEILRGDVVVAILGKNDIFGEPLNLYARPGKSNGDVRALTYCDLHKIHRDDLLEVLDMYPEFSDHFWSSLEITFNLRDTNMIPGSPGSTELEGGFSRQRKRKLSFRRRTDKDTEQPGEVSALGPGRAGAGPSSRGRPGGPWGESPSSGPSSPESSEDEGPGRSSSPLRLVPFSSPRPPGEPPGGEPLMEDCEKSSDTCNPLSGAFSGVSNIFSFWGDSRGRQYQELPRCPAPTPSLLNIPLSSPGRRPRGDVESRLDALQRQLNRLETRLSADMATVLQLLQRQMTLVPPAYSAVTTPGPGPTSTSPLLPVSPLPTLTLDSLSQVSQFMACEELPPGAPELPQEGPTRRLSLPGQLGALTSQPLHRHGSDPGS
row,Compound,"hERG current change (%, negative = inhibition) at 10uM [%]"
1,CN(CC(=O)NCCc1ccccn1)S(=O)(=O)c1ccc(Cl)cc1,-17
2,CN(CCCNC(=O)CCC(=O)N1CCOc2ccc(Cl)cc21)Cc1ccccc1,-64.1
3,Nn1c(Nc2ccccc2)nc2ccccc2c1=O,14.2
4,COC(=O)CN(c1ccccc1)S(=O)(=O)c1ccccc1,4.04
5,OCCC1CN(Cc2cccc(-c3ccco3)c2)CCN1Cc1ccsc1 (centres unmarked),-71.6
6,Cc1cc(NC(=O)CSc2nc3c(cc2C#N)CCC3)no1,26.7
7,CCOC(=O)CSc1nnc(-c2c[nH]c3ccccc23)n1CC,-10.3
8,O=C(C1=C[C@@H](c2ccc(Br)cc2)C[C@@H](OCc2ccc(CO)cc2)O1)N1CCN(Cc2ccc3c(c2)OCO3)CC1,-9.55
9,Cc1cc(Cl)ccc1NC(=O)CN1CCCC1,27.1
10,CCCCC1(CCCC)C(=O)NC(=Nc2cccc(C)c2)NC1=O,0.0469
11,Cc1ccc(NC(=O)c2cccc(S(=O)(=O)N(C)C3CCCCC3)c2)nc1,-34.7
12,CC1CN(S(=O)(=O)c2ccc(F)cc2)CN1C(=O)N1CCOCC1 (centres unmarked),17.6
13,CCOc1ccc(NC(=O)NCCN2CCN(c3cccc(C)c3C)CC2)cc1,-24.3
14,CN(Cc1ccccc1)C(=O)c1cccc(C(=O)N(C)Cc2ccccc2)c1,-3.07
15,CCCCC1=CC2=CC(=O)C(C)(OC(=O)CC)C(=O)C2=CN1CCCCO (centres unmarked),0.395
16,O=C(Nc1c2c(nn1-c1ccc(F)cc1)CS(=O)C2)C12CC3CC(CC(C3)C1)C2 (centres unmarked),16.7
17,CC(CC(=O)Nc1ccc(S(=O)(=O)N2CCOCC2)cc1)c1ccccc1 (centres unmarked),-4.25
18,COc1cccc(CN2CCCC(C(=O)N3CCCCC3)C2)c1.O=C(O)C(=O)O (centres unmarked),5.13
19,COc1cccc(CN2CCN(CC(=O)NCCc3ccccc3)CC2)c1,-11.8
20,CCCNC(=O)N1[C@H]2CC[C@@H]1C(C(=O)OC)=C(c1ccc(F)cc1OCc1ccccc1)C2,-23.3
21,CCN1C(=O)CSc2ccc(C(=O)NC3CCCCC3)cc21,-5.4
22,COc1cccc(OC)c1OCCCCN1CCCC1,-2.47
23,O=C(NCc1ccccc1F)C1CCCN(C(=O)Nc2ccccc2)C1 (centres unmarked),3.18
24,O=[N+]([O-])c1ccc2c(OCc3nnc(-c4ccccc4Br)o3)ncnc2c1,-74.1

row,Compound,"hERG current change (%, negative = inhibition) at 10uM [%]"
1,COc1cc(NC(=O)CSc2nnc3ccc(-c4cccnc4)nn23)cc(OC)c1,-9.05
2,CN(Cc1ccccc1)S(=O)(=O)c1ccc(OCC(=O)NCc2ccccn2)cc1,-32.6
3,NC(=O)c1cccnc1Oc1ccccc1,-30.8
4,Nc1nc2c(ncn2C2C[C@H](O)[C@@H](CO)O2)c(=O)[nH]1 (some centres unmarked),14.4
5,O=C(O)c1cccc(NC(=O)c2cn(-c3ccccc3)nc2-c2ccc([N+](=O)[O-])cc2)c1,19.5
6,CC1CN(CCCCOc2ccc(F)cc2)CC(C)O1.O=C(O)C(=O)O (centres unmarked),-42.7
7,Cc1sc2ncnc(NCC(c3ccccc3)N(C)C)c2c1C (centres unmarked),-40.1
8,CCc1cccc(C)c1N(C(=O)Cn1c(CO)nc2ccccc21)C(C)COC (centres unmarked),-5.89
9,O=[N+]([O-])c1ccc(N2CCN(c3ccc(O)cc3)CC2)c(Cl)c1,-3.4
10,O=C(CSc1nc2ccc(Cl)cc2[nH]1)N1CCN(C(=O)c2ccco2)CC1,-56.1
11,Brc1cccc(OCCCN2CCCCCC2)c1.O=C(O)C(=O)O,-70
12,COc1cccc(-c2nnc3n2N=C(c2cccc(Br)c2)CS3)c1,6.32
13,OCCCNc1nccc(-c2cc(Nc3cccc(Cl)c3)ncn2)n1,9.69
14,CCOc1cccc2sc(N(CCN(C)C)C(=O)/C=C/c3cccs3)nc12.Cl,-40.7
15,c1ccc(Cn2cc(-c3ccccc3)cn2)cc1,-2.61
16,O=C(c1ccc([N+](=O)[O-])cc1)N1CCSC1c1ccccc1Cl (centres unmarked),7.77
17,CC1CN(S(=O)(=O)c2ccc(C(=O)N(CCCN(C)C)c3nc4c(Cl)cccc4s3)cc2)CC(C)O1.Cl (centres unmarked),-36.7
18,NNC(=O)CNS(=O)(=O)c1ccc([N+](=O)[O-])cc1,17.4
19,COc1ccc(-n2c(Cc3cccn3C)nnc2SCC(=O)Nc2ccccc2F)cc1,-53.7
20,O=C(NC1CCCC1)C(c1ccncc1)N(C(=O)c1csnn1)c1cccc(F)c1 (centres unmarked),17.2
21,CCOc1ccc(NC(=O)CSc2cn[nH]n2)cc1,3.89
22,COc1cc(C(=O)NCc2nnc(SCC(=O)N3CCOCC3)o2)cc(OC)c1OC,17.2
23,O=C(COC(=O)c1ccc(F)cc1F)NCCNC(=O)COC(=O)c1ccc(F)cc1F,16.8
24,COc1ccc(C)cc1NC(=O)C(Sc1nnc(Nc2cc(C)ccc2OC)s1)c1ccccc1 (centres unmarked),0.631

row,Compound,"hERG current change (%, negative = inhibition) at 10uM [%]"
1,CCn1c(CNc2ccc(F)cc2)nnc1SCC(=O)OC1CCCCC1,-51.7
2,CC1CCN(C(=O)COC(=O)c2cc3ccccc3cc2O)CC1,3.92
3,CCOP(=S)(OCC)SCC(=O)NC(C(=O)O)C(C)C (centres unmarked),7.13
4,COc1ccc(Cl)cc1NC(=O)CN1CCN(S(=O)(=O)N2CCCCC2)CC1,-9.48
5,CCCOP(=O)(c1ccc(N(C)C)cc1)C(O)c1ccc(Cl)cc1Cl (centres unmarked),-54.9
6,COc1ccc2c(=O)c3c(=O)n(CCc4ccccc4)c(C(C)C)nc3oc2c1,5.79
7,Cn1cc(-c2nnnn2-c2ccc(Cl)cc2)c(C(F)(F)F)n1,-4.49
8,O=C(Nc1cnn(Cc2ccccc2)c1)c1nc2ncccn2n1,6.14
9,Cn1c(SCC(=O)OCc2ccccc2)nnc1-c1ccco1,0.0583
10,Cc1sc2nc(SCC(=O)Nc3c(C)n(C)n(-c4ccccc4)c3=O)n(C)c(=O)c2c1C,9.4
11,Cc1ccc(CCNC(=O)c2nc(CS(=O)(=O)c3ccc(Cl)cc3)no2)cc1,31.6
12,CCc1nnc(NC(=O)CN2CCN(C(=O)c3ccccc3)CC2)s1,14.7
13,CCOc1ccc(C(=O)NCCN2CCCC2)cc1.Cl,-40.6
14,COc1ccc2nc(N3CCN(C(=O)C4COc5ccccc5O4)CC3)sc2c1 (centres unmarked),-61.2
15,Cn1c2c(c(=O)n(C)c1=O)C(NC(=O)c1ccco1)(C(F)(F)F)C(=O)N2 (centres unmarked),16.3
16,CCOC(=O)CCNC(=O)N1CCC(CCOc2ccccc2)(C(=O)OCC)CC1,-16.1
17,C#CC[N+](C)(C)CCCCCCCCCCCC.[Br-],-50.7
18,COc1ccc(C(=O)NC2CC2)cc1OC1CCN(Cc2cc(C)cc(C)c2)CC1,-70.2
19,O=C(CSc1nc2c([nH]c3ccccc32)c(=O)n1-c1ccccc1)NCC1CCCO1 (centres unmarked),3.52
20,COc1ccc(C(=O)C2CCCN(Cc3ccsc3)C2)cc1OC (centres unmarked),-73.8
21,COc1cccc(OCC(O)CN2CCN(c3ccccc3)CC2)c1 (centres unmarked),-45.2
22,CCCC12CN3CC(C)(CN(C1)C3c1ccco1)C2=O (centres unmarked),-4.64
23,COCCCNC(=O)CN1C(=O)/C(=C\c2ccc(C)cc2)Sc2ccccc21,-15.8
24,COc1cccc(CNC(=O)CCNC(=O)N2CCn3c2nc2ccccc23)c1,-3.38

row,Compound,"hERG current change (%, negative = inhibition) at 10uM [%]"
1,COc1ccc(CNC(=O)C23CN(Cc4ccccc4)CC2C(c2ccc([N+](=O)[O-])cc2)=NO3)cc1 (centres unmarked),-40.5
2,O=C(c1cccs1)N1CCN(c2ccccc2)CC1,-0.00412
3,CCCn1c(N2CCN(C(=O)N3CCCCC3)CC2)nc2ccccc21.Cl,-20.4
4,Cn1c(=O)c2c(nc(CN3CCN(c4ccc(F)cc4)CC3)n2Cc2ccccc2F)n(C)c1=O,-6.93
5,COc1ccccc1NC(=O)CON=C(N)CC(=O)NC1CCCCC1,-1.99
6,COc1ccc(Br)cc1C(=O)N/N=C/c1cccnc1,-8.72
7,O=C([O-])c1cc(=O)[nH]c2ccc(S(=O)(=O)Nc3ccc(F)cc3)cc12.[K+],23.5
8,Cc1nc2nc(-c3ccc(F)cc3)cn2nc1C,7.58
9,COc1ccc(Nc2nc(N)c(C(=O)c3ccc(OC)cc3)s2)cc1,-52.7
10,Cc1ccc(C(O)(c2ccc(C)c(C)c2)C2CN3CCC2CC3)cc1C.Cl (centres unmarked),-67.6
11,Cn1c(=NC(=O)c2ccco2)sc2ccccc21,11.6
12,CC/C(=N\NC(=O)c1c[nH]c2ccccc12)c1cccs1,10.9
13,Cc1ccc(S(=O)(=O)N(C)c2ccc(OCC(=O)N3CCCCC3)cc2)cc1,-10.5
14,COc1ccc(CNC(=O)COc2ccc(OC)cc2)cc1,13.8
15,Cc1ccc(NC(=O)c2ccc(Br)o2)cc1S(=O)(=O)N(C)C,-54.7
16,CCN(CC)c1ccc(/C=N/N2CCN(c3ccccc3OC)CC2)cc1,14.4
17,CCOC(=O)[C@@H]1[C@H]2COc3cc(OC)ccc3[C@@H]2N2C(=O)N(c3cccc(C)c3)C(=O)[C@@]12C,-5.14
18,O=C(COc1ccccc1)Nc1c(C(=O)N2CCC(N3CCCCC3)CC2)oc2ccccc12,-69
19,CCOC(=O)N1CCN(c2nc(-c3ccc(Cl)cc3)cs2)CC1,-8.2
20,CCOc1ccccc1N1CCN(C(=O)CNC(=O)c2ccccc2F)CC1,-51.1
21,O=C1NC(=O)C(CCc2ccncc2)(CCc2ccncc2)C(=O)N1Cc1ccccc1,-72.5
22,CC(C)Oc1ccc(C2CC(=O)N(c3ccccc3)C2=O)cc1 (centres unmarked),6.47
23,O=C(Nc1ccccc1OC(F)F)c1oc2ccccc2c1COc1ccccc1,0.283

# — article PMC4336329 (PLoS ONE, 2015)
